Assay outcomes as filed in PubChem BioAssay.
Only some compounds are listed: those with a hit (about 3.3% of all), similar ones and a draw of the others.
D3 ag = agonists of human D3 dopamine receptor; hit rate 0.58% among 410,000; P35462; D3R DiscoveRx beta-arrestin cells, luminescence, 90 min; max activation, %; in the data active = max activation above about 30%; also: 0% is about no effect
Target sequence (P35462 whole entry, looked up): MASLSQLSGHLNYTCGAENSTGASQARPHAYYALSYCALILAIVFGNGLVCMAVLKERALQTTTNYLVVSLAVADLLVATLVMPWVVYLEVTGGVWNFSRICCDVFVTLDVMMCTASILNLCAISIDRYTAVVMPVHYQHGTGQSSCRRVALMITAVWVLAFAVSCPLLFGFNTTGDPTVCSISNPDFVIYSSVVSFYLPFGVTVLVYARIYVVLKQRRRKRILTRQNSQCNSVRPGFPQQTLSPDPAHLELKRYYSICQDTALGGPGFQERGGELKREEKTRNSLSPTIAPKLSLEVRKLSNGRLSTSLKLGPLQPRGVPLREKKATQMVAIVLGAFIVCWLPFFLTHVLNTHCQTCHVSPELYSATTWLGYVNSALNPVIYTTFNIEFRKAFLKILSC
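Cells at 1500/well, incubated overnight, then treated with pinned compounds (dopamine as control) for 90 min at 37 degrees C. DiscoveRx reagent added for 30 - 60 minutes at room temperature; luminescence read.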
DRD3 antagonist = D3 dopamine receptor (human) antagonism | P35462 | D3R cells, DiscoveRx beta-arrestin luminescence, antagonist mode; stronger effect = lower value | max response, negative = inhibition, % | hit rate 2.5% among 360,000; in the data active = max response below about -50%; inconclusive = no clear call, values can overlap the other calls; also: % is scaled to controls: 0 for no effect and ±100 for the full control effect
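Cells expressing the human receptor were seeded at 1500 cells/well, incubated overnight at 37 degrees C in 5% CO2, then exposed to library compounds with dopamine controls for 90 minutes at 37 degrees C before luminescent detection.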
PI4K2A block = inhibitors of human PI4K2A | Q9BTU6 | AID 1346378 | purified PI4K2A, ADP-Glo luminescence, 1 h; stronger effect = lower value | hit rate 0.13% among 420,000 | activity change, negative = inhibition, % at 76.9 µM; in the data active = activity change below about -50%; inconclusive = mostly about -30% to -49%;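 also: -100% = wells without enzyme as full effect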
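In this quantitative HTS, ADP production by PI4K2A was quantified luminescently after 1 h at ambient temperature; 100 microM adenosine served as plate-quality control.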
PI5P4K alpha inh = blocks human PI5P4K alpha kinase activity. max response, %. hit rate 1.2% among 330,000. PI5P4Kalpha enzyme, ADP-Glo luminescence, 60 min; stronger effect = lower value; active = max response of -50% or lower; inconclusive = between -30% and -50%; inactive = -30% or higher; also: value at the top dose of about 77 µM; % is scaled to controls: 0 for no effect and ±100 for the full control effect
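Luminescence from ADP-Glo served as readout of PI5P4Kalpha activity in a qHTS format. Reaction: enzyme, substrate, compound, ATP at 5 microM final, 60 min at RT.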
LDHA inh = LDHA (human) enzyme inhibition; purified LDHA, NADH/diaphorase-resazurin fluorescence; stronger effect = lower value; AID 1347041; activity change, % (values are at about 110 or 230 µM); hit rate 0.15% among 480,000; in the data active = activity change below about -30%; inconclusive = mostly about -25% to -30%;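 also: plate controls were DMSO wells for no effect and wells without enzyme for full effect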
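Resorufin fluorescence (ex540/em590), read at 0 and 20 min after diaphorase/resazurin addition, reports the NADH left after a 5 min room-temperature reaction of 2 nM human LDH5 with 0.06 mM NADH and 0.2 mM pyruvate.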
* marks the source's active call; other numbers are inactive results.

For CCc1nc2c(OCc3cc(Cl)cc(Cl)c3)cccn2c1N(C)C(=O)CC(C)C the results were D3 ag -15.6, DRD3 antagonist -65.5*, PI4K2A block -2.1, PI5P4K alpha inh -3.5 and LDHA inh 9.9.
c1ccc(-c2cn3nc4c(nc3n2)CCCC4)cc1 was read as D3 ag 0.7, DRD3 antagonist 24.0, PI4K2A block -52.5*, PI5P4K alpha inh -9.5 and LDHA inh 7.7.
`N#Cc1c(NC(=O)CCn2nnc(-c3ccc(Br)cc3)n2)sc2c1CCCC2` gave LDHA inh 1.3.
Screening COc1cc2[nH]c(=S)n(C3CC3)c(=O)c2cc1OC returned D3 ag -12.0, DRD3 antagonist -58.5*, PI4K2A block 0.6, PI5P4K alpha inh -3.3 and LDHA inh -1.5.
CCOC(=O)c1c(NC(=O)c2cccs2)sc(CC)c1-c1cccs1 was read as D3 ag 61.6*, DRD3 antagonist 30.7, PI4K2A block -1.0 and LDHA inh -3.3.
Screening COc1cccc(C(C)(O)c2nc(-c3ccoc3)cs2)c1 (configuration not stated) returned D3 ag -9.5, DRD3 antagonist -94.7*, PI4K2A block -2.7, PI5P4K alpha inh -4.9 and LDHA inh -4.4.
Screening COc1ccc(C(CNC(=O)c2ccc(F)cc2)N2CCCC2)cc1 (configuration not stated) returned D3 ag -30.6, PI4K2A block -1.8 and LDHA inh -2.7.
`CN1CCN(C(=O)c2ccccc2N(Cc2ccccc2)S(C)(=O)=O)CC1` gave D3 ag 0.5, DRD3 antagonist inconclusive, PI4K2A block -6.6, PI5P4K alpha inh 9.2 and LDHA inh -4.8.
CCCCC(=O)Nc1cccc(N)c1 was read as LDHA inh 25.0.
For C/C(=N\O)c1cc(Cl)cc(Cl)c1O the results were D3 ag -3.0, DRD3 antagonist -14.4, PI4K2A block 1.0, PI5P4K alpha inh 2.6 and LDHA inh 2.0.
Screening COc1ccc(C2Nc3ccccc3C(=O)N2Cc2cccnc2)cc1COc1c(C)cccc1C (configuration not stated) returned PI4K2A block -6.4.
Cn1c(=O)[nH]c(=O)c2c1nc(SCC(=O)O)n2CCc1ccccc1 was read as D3 ag 2.1, DRD3 antagonist 34.5, PI4K2A block -2.6, PI5P4K alpha inh -56.7* and LDHA inh -2.7.
For COc1cc(C(=O)Nc2ncccc2C)cc(Cl)c1OCC(C)C the results were LDHA inh -3.2.
`C/C(=N\NC(=O)c1cc(O)ccc1O)c1cccc(NC(=O)c2ccc(Cl)cc2)c1` gave D3 ag -1.7, DRD3 antagonist -11.1, PI4K2A block -5.8, PI5P4K alpha inh -82.0* and LDHA inh 7.2.
For CC(=O)NS(=O)(=O)c1ccc(NC(=S)NC(=O)c2ccco2)cc1 the results were D3 ag -8.5, DRD3 antagonist -109.5*, PI4K2A block 4.0, PI5P4K alpha inh 0.3 and LDHA inh -7.5.
`COc1ccc(CCN(C)C/C=C/c2ccccc2[N+](=O)[O-])cc1OC` gave D3 ag -17.5, DRD3 antagonist -60.2*, PI4K2A block 2.7, PI5P4K alpha inh -1.1 and LDHA inh -6.9.
Screening CCC(C)NC(=O)CC(NS(=O)(=O)c1ccc(Cl)cc1)c1ccco1 (configuration not stated) returned D3 ag 0.5, DRD3 antagonist -52.9*, PI4K2A block -7.0, PI5P4K alpha inh 6.2 and LDHA inh -0.1.
CCc1nc2c(OCc3cc(Cl)cc(Cl)c3)cccn2c1N(C)C(=O)c1ccc(OC)cc1 was read as D3 ag -10.9, DRD3 antagonist -62.9*, PI4K2A block 2.5, PI5P4K alpha inh -0.8 and LDHA inh -3.8.
For CN(CC(=O)NC(=O)NCc1ccco1)c1ccccc1 the results were LDHA inh 10.9.
Screening Cc1cc(C)n2nc(SC(C)C(=O)Nc3ccc(Cl)cc3)nc2n1 (configuration not stated) returned LDHA inh 15.3.
Screening O=C1C2Sc3[nH]c(=O)sc3C(c3ccccc3)C2C(=O)N1c1ccccc1 (configuration not stated) returned D3 ag 1.3, DRD3 antagonist -66.3*, PI4K2A block -11.0, PI5P4K alpha inh 6.5 and LDHA inh -1.2.
Cc1ccc(SCCN2CCN(Cc3ccccc3)CC2)cc1 was read as D3 ag -17.7, DRD3 antagonist inconclusive, PI4K2A block 5.5, PI5P4K alpha inh -0.5 and LDHA inh -30.9*.
`CN(C)c1ccc(NC(=S)c2ccc3ccccc3n2)cc1` gave D3 ag -5.9, DRD3 antagonist -50.8*, PI4K2A block 4.4, PI5P4K alpha inh -1.0 and LDHA inh -1.1.
`O=C(NCCN1CCCCC1)Nc1cccc(C(F)(F)F)c1` gave D3 ag -11.9, DRD3 antagonist -57.6*, PI4K2A block -0.8, PI5P4K alpha inh 7.9 and LDHA inh 0.9.
CC1CCCN(CCCOc2ccccc2-c2ccccc2)C1 (configuration not stated) was read as D3 ag -18.4, DRD3 antagonist -67.1*, PI4K2A block 3.8, PI5P4K alpha inh 2.8 and LDHA inh -15.8.
For COc1cc(/C=C2\SC(=Nc3ccccc3)NC2=O)cc(Cl)c1O the results were D3 ag -7.6, DRD3 antagonist inconclusive, PI4K2A block 0.5, PI5P4K alpha inh -103.9* and LDHA inh 9.4.
For CC(C)c1ccc(/C=C2\Oc3cc(OS(=O)(=O)c4ccccc4)ccc3C2=O)cc1 the results were LDHA inh 9.7.
`COc1ccc(C(CNC(=O)C(C)(C)Oc2ccc(Cl)cc2)N2CCCCC2)cc1` (configuration not stated) gave D3 ag -13.6, DRD3 antagonist -82.6*, PI4K2A block -3.3, PI5P4K alpha inh -1.8 and LDHA inh -1.7.
`CCOc1ccc(S(=O)(=O)Nc2cccc(C(=O)NCC(c3ccccc3)N(C)C)c2)cc1` (configuration not stated) gave D3 ag -16.6, DRD3 antagonist -67.9*, PI4K2A block -0.5, PI5P4K alpha inh 3.2 and LDHA inh 1.3.
